Records with an inconclusive call do not appear. Activity calls are given as the source filed them. Unless noted, calls come from the whole dose curve; as a rule, active = well fitted curve in the direction sought with a large enough effect in the repeat runs; inconclusive = weak or mixed curves; inactive = no such curve, though single readings can be large; an effect the other way counts as inactive or inconclusive.

Drawing on PubChem BioAssay (Tox21), this text covers Potency and outcome for 34 compounds.

Test [1] is described as follows: qHTS assay to identify small molecule agonists of H2AX (AID 1224845; active = well fitted activation curve with a large enough effect in the signal ratio in the repeat runs, not every such curve was filed as active; the % refers to the signal ratio). The method in brief:
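Wild-type CHO-K1 cells, plated overnight, exposed 3hr at 37C to 15 concentrations (0.76% DMSO final). Lysed, then HTRF anti-pH2AX (S139) cryptate and anti-H2AX-d2 antibodies, 24 hr room temperature; 665/620 nm emission read.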
Background: In qHTS, concentration-response curves come from the screen itself.

Test [2] is described as follows: Caspase-3/7 induction in HepG2 cells by small molecules, qHTS assay (AID 1346978). Note: nearly all actives have a fitted effect of over 15% in size. The method in brief: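 Wild-type HepG2 cells, 2,000/well, settled 5 hr at 37 C and 5% CO2, then compound-treated for 17 hr; caspase-3/7 activity read by luminescent Caspase-Glo 3/7 after 30 min at room temperature.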
Test [3] addresses Acetylcholinesterase (Homo sapiens) (UniProt P22303). As to the kind of experiment: Acetylcholinesterase (AChE) small molecule antagonists: colormetric cell-based qHTS assay (AID 1347395; calls by dose curve; note: nearly all actives have a fitted effect of over 30% in size). The method in brief:
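Colorimetric read-out: DTNB detects thiocholine released when cellular AChE in SH-SY5Y cells hydrolyses acetylthiocholine. Cells attached overnight, received compound for 30 min at 37 C, then substrate mix for 90 min at 37 C.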

For test [4] the target is unchanged. Nature of the test: Acetylcholinesterase (AChE) small molecule antagonists: enzyme-based qHTS assay (AID 1347397; calls by dose curve; note: nearly all actives have a fitted effect of over 55% in size). Conditions: Potency: AChE enzyme activity inhibition; outcome: AChE enzyme activity inhibition. A digest of the protocol: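 In this quantitative HTS, compounds from the Tox21 10K collection were preincubated 30 min at ambient temperature with recombinant human AChE dispensed at 50 mU/mL. Hydrolysis of acetylthiocholine was then followed for 10 min by DTNB colour development.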

Test [5] shares this target. As to the kind of experiment: Acetylcholinesterase (AChE) small molecule antagonists: fluorescence cell-based qHTS assay (AID 1347398; calls by dose curve; note: nearly all actives have a fitted effect of over 50% in size). Conditions: Potency: AChE activity; outcome: AChE activity. The method in brief:
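Cells (SH-SY5Y) attached overnight, were dosed with compound or DMSO vehicle for 30 min at 37 C, and then incubated 40 min at room temperature with acetylthiocholine and Thiolite Green; green fluorescence indexed AChE activity.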

Test [6] has the same target. Nature of the test: Acetylcholinesterase (AChE) small molecule antagonists: enzyme-based qHTS assay with human liver microsomes (AID 1347399; calls by dose curve; note: nearly all actives have a fitted effect of over 60% in size). The conditions noted are these: Potency: qHTS inhibition; outcome: qHTS inhibition. A digest of the protocol: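 Recombinant human AChE (50 mU/mL in the enzyme mix) and human liver microsomes (0.25 mg/mL final) were preincubated with compound and NADPH (0.25 mg/mL final) for 30 min at 37 C. Acetylthiocholine/DTNB was then added; thiocholine was read colorimetrically after 10 min at room temperature.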

The target in test [7] is Aromatase (Homo sapiens) (UniProt P11511). Nature of the test: qHTS assay to identify aromatase inhibitors (AID 743083). Note: nearly all actives have a fitted effect of over 55% in size. Note: potency is the fitted concentration of half-maximal effect.
Sequence of Aromatase (Homo sapiens) (P11511 whole entry, looked up): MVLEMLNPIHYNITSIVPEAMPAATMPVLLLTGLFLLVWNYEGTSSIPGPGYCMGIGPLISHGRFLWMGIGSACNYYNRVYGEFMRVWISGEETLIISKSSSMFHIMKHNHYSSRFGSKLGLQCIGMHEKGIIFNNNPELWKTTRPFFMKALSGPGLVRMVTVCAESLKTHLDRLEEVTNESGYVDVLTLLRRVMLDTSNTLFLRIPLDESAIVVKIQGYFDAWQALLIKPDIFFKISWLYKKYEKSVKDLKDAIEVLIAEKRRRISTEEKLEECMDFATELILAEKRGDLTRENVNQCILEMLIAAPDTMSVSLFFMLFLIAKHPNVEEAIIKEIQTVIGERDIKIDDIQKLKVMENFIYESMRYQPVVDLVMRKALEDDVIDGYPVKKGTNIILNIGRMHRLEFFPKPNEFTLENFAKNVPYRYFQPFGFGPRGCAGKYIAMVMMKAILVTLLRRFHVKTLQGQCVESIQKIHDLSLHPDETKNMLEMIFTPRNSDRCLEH
In test [8] the target is Aryl hydrocarbon receptor (Homo sapiens) (UniProt P35869). As to the kind of experiment: qHTS assay to identify small molecule that activate the aryl hydrocarbon receptor (AhR) signaling pathway (AID 743085).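 Note: HG2L7.5c1 human HepG2 liver cells with stably integrated DRE-driven firefly reporter; series mostly up to about 70 µM; nearly all actives have a fitted effect of over 15% in size.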 The method in brief: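 Cell line HG2L7.5c1 (human hepatoma, 20× DRE-luc). Plated, 5 h 37C, compound/DMSO added, 24 h 37C. CellTiter-Fluor 30 min 37C → fluorescence; then ONE-Glo 30 min RT → luminescence.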
Sequence of Aryl hydrocarbon receptor (Homo sapiens) (P35869 whole entry, looked up): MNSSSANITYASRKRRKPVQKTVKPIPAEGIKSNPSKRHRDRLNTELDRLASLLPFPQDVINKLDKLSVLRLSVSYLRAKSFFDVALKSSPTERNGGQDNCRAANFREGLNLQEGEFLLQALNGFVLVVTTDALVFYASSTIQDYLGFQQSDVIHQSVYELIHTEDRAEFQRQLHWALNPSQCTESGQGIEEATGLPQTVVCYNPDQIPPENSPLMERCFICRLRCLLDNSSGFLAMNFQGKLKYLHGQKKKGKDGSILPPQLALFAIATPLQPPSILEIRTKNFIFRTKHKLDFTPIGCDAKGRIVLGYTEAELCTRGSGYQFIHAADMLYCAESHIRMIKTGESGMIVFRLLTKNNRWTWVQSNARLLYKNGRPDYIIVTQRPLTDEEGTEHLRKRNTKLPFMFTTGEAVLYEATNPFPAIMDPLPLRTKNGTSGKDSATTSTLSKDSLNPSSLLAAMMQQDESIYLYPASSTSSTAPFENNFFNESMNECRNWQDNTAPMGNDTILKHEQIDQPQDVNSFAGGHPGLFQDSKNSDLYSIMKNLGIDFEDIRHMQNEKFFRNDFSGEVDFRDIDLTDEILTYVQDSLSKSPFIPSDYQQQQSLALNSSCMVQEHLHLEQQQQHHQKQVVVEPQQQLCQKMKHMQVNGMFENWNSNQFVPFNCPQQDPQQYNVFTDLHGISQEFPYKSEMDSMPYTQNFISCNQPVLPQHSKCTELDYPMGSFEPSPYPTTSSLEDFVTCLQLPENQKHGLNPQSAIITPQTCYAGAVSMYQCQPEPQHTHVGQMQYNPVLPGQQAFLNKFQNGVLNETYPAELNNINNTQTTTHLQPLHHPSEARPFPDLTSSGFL

A short description of test [9]: qHTS assay to identify small molecule antagonists of the estrogen related receptor (ERR) signaling pathway - cell viability counter screen (AID 1224818). Note: series mostly up to about 46 µM. The method in brief: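 Cytotoxicity counter screen: fluorescence from CellTiter-Fluor, added after 17.5 h compound exposure at 37 C and read 30 min later. ERR cell line seeded at 2,000 cells/well, preincubated 6 h before dosing.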

The nature of test [10]: qHTS assay to identify small molecule antagonists of the estrogen related receptor (ERR) signaling pathway (AID 1224819; note: series mostly up to about 46 µM; nearly all actives have a fitted effect of over 50% in size). The method in brief: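 LOPAC library screened for antagonism as reduced One-Glo luminescence in ERR reporter cells (2,000/well). Compounds were added after 6 h pre-incubation and left 18 h at 37C; reading followed a 30 min room-temperature reagent step.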

A short description of test [11]: qHTS assay to identify small molecule agonists of the estrogen related receptor (ERR) signaling pathway (AID 1224820). Note: potency is the fitted concentration of half-maximal effect. The method in brief:
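After 6 h plating (2,000 cells/well) and 18 h compound treatment at 37 C, ERR cells were lysed with One-Glo and luminescence read after 30 min at room temperature.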

The subject of test [12] is estrogen-related receptor alpha (ERRalpha) with PGC-1alpha coactivator, human. Nature of the test: qHTS assay to identify small molecule antagonists of the estrogen related receptor signaling pathway with the pleiotropic PPARgamma coactivator (PGC) (AID 1224821; calls by dose curve;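 note: series mostly up to about 46 µM; lower luminescence signal means antagonism of PGC/ERR signalling; nearly all actives have a fitted effect of over 50% in size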). A digest of the protocol:
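Luminescence from One-Glo luciferase reagent (30 min, room temperature) measured after 18 h compound treatment at 37 °C. Cells carry the PGC/ERR reporter and were seeded 6 h prior to dosing.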

The nature of test [13]: qHTS assay to identify small molecule antagonists of the estrogen related receptor signaling pathway with the pleiotropic PPARgamma coactivator (PGC) cell viability counter screen (AID 1224822; note: series mostly up to about 46 µM). The method in brief:
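Viability counter-screen read by fluorescence intensity after 30 min with CellTiter-Fluor at 37 C; PGC/ERR reporter cells were exposed to compounds for 17.5 h at 37 C following a 6 h preincubation.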

Test [14] can be described thus: qHTS assay to identify small molecule agonists of the estrogen related receptor signaling pathway with the pleiotropic PPARgamma coactivator (PGC) (AID 1224823). The method in brief: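 Luminescence from One-Glo reagent (30 min, room temperature) was read after 18 h compound treatment at 37 C of PGC/ERR cells plated 6 h beforehand; compounds delivered in DMSO by pin tool.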

Sequence of Acetylcholinesterase (Homo sapiens) (P22303 whole entry, looked up): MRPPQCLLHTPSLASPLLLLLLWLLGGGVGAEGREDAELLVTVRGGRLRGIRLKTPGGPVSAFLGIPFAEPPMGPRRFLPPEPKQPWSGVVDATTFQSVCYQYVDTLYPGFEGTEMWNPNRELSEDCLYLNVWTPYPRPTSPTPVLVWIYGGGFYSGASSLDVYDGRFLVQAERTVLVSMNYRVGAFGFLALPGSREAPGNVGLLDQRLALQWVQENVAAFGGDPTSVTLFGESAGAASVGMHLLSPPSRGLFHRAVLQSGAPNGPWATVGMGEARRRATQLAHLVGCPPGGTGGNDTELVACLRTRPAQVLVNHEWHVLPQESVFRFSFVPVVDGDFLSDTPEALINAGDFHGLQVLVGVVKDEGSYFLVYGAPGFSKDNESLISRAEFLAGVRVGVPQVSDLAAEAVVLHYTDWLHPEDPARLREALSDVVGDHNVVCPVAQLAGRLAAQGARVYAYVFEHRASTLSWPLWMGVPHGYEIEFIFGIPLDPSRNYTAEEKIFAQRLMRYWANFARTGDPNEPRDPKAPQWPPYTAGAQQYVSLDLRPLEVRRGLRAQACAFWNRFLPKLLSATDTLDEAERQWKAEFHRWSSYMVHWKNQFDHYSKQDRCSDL

For `Brc1cc(Br)cc(Br)c1`, the Potency result in test [1], in [2], in test [3], in test [4], in [5] and in test [6] was “inactive” each time.

Consider `c1ccncc1`, for which the Potency result in test [7], in [8] and in [2] was “inactive” in each case. The compound was called inactive in test [3], in test [4], in test [5] and in test [6].

Take `Nc1cccc([N+](=O)[O-])c1`: the Potency result in [7], in test [3], in test [4], in test [5] and in test [6] was “inactive” in each case.

`CCN(CC)c1ncnc2c1ncn2[C@@H]1O[C@H](COP(=O)(O)OP(=O)(O)C(Br)(Br)P(=O)(O)O)[C@@H](O)[C@H]1O`: the Potency entry in [9], in test [10], in test [11], in test [12], in test [13] and in test [14] was “inactive” in each case.

Turning to `CS(=N)(=O)CC[C@H](N)C(=O)O` (some centres not stated), the Potency entry in [9], in [10], in test [11], in test [12], in test [13] and in test [14] was “inactive” each time.

In the case of `N[C@@]1(C(=O)O)CC[C@@H](C(=O)O)C1`, the Potency result in test [9], in [10], in [11], in [12], in test [13] and in [14] was “inactive” each time.

As to `CC(C)(O)[C@@H]1[C@H]2OC(=O)[C@@H]1[C@]1(O)C[C@H]3O[C@]34C(=O)O[C@H]2[C@]14C` (tested in a mixture with another compound), the Potency result in test [9], in test [10], in test [11], in test [12], in test [13] and in [14] was “inactive” each time.

For the compound `O=c1ccc2[nH]cc(C3=CCNCC3)c2[nH]1`, the Potency result in [9], in test [10], in [11], in test [12], in [13] and in test [14] was “inactive” each time.

In the case of `CC1OC1P(=O)(O)O` (configuration not stated), the Potency entry in test [9], in test [10], in test [11], in test [12], in test [13] and in [14] was “inactive” each time.

Regarding `Nc1ccccc1[N+](=O)[O-]`, the Potency result in test [7], in test [8], in test [2], in test [3], in test [4] and in [5] was “inactive” each time. In test [6], the Potency entry was “inactive”.

As for `CCCN(CCC)CCc1ccc(O)c(O)c1`, the Potency entry in test [9], in [10], in [11], in test [12], in [13] and in test [14] was “inactive” throughout.

On to `Cc1ccc(N)c([N+](=O)[O-])c1`, for which the Potency entry in test [7], in [8], in [3], in test [4], in [5] and in test [6] was “inactive” in each case.

With `Cn1cnc(CCN)c1`, the Potency result in [9], in test [10], in [11], in [12], in test [13] and in test [14] was “inactive” in each case.

In the case of `Nc1ccc(Cl)cc1Cl`, the Potency entry in test [1], in test [2], in test [3], in test [4], in [5] and in test [6] was “inactive” throughout.

`Cc1cccc(C)c1[N+](=O)[O-]`: the Potency entry in test [7], in test [1], in test [2], in test [3], in test [4] and in test [5] was “inactive” each time. Further, in test [6], the Potency result was “inactive”.

With `O=C(O)C(c1ccc(Cl)cc1)c1ccc(Cl)cc1`, the Potency entry in test [7], in test [8], in [2], in test [3], in test [4] and in [5] was “inactive” throughout. Moreover, in test [6], the Potency entry was “inactive”.

Regarding `C[N+]1(C)C2CCC1CC(OC(=O)c1c[nH]c3ccccc13)C2` (configuration not stated), the Potency result in test [9], in test [10], in [11], in test [12], in test [13] and in test [14] was “inactive” in each case.

On to `NCc1cc(=O)[nH]o1`, for which the Potency entry in test [9], in test [10], in test [11], in test [12], in test [13] and in [14] was “inactive” each time.

Consider `Cc1sc2ccccc2c1CC1=NCCN1`, for which the Potency entry in [9], in [10], in [11], in test [12], in test [13] and in test [14] was “inactive” each time.

Turning to `COc1ccc(CNC(=O)/C=C/c2ccc3[nH]cc(CCN(C)C)c3c2)cc1`, the Potency result in [9], in [10], in test [11], in test [12], in test [13] and in test [14] was “inactive” throughout.

For the compound `Nc1cccc(C(F)(F)F)c1`, the Potency result in test [7], in test [8], in test [3], in test [4], in test [5] and in test [6] was “inactive” each time.

`C#CCOC(=O)C1=CCCN(C)C1`: the Potency result in [9], in [10], in test [12] and in test [13] was “inactive” each time. Also, the Potency in test [11] was 22 µM (active).

Turning to `C[C@@H]1O[C@H](C[N+](C)(C)C)C[C@H]1O`, the Potency result in test [9], in [10], in [11], in test [12], in test [13] and in [14] was “inactive” throughout.

On to `C[C@H](Cc1ccc2c(c1)OC(C(=O)O)(C(=O)O)O2)NC[C@H](O)c1cccc(Cl)c1`, for which the Potency entry in test [9], in test [10], in [11], in test [12], in [13] and in test [14] was “inactive” throughout.

Take `O=C1OC(=O)c2c(Cl)c(Cl)c(Cl)c(Cl)c21`: the Potency entry in test [7], in test [8], in test [2], in test [3], in test [4] and in test [5] was “inactive” throughout. Also, the Potency result in [6] is “inactive”.

For `C1=CC2C3C=CC(C3)C2C1` (configuration not stated), the Potency entry in test [7], in test [3], in test [4], in test [5] and in test [6] was “inactive” throughout.

With `Brc1ccc(Br)c(Br)c1`, the Potency result in test [7], in test [8], in [1], in [2], in test [3] and in test [4] was “inactive” throughout. Besides, the Potency entry in test [5] and in test [6] was “inactive” each time.

As for `Oc1c(Cl)ccc(Cl)c1Cl`, the Potency result in [7], in test [8], in test [2], in test [3], in [4] and in [5] was “inactive” in each case. Moreover, in test [6], the Potency entry was “inactive”.

As for `c1cc(OCC2CO2)cc(OCC2CO2)c1` (configuration not stated), the Potency in test [7] is 38.3 µM (active). Further, the Potency result in test [8], in test [3], in test [4], in test [5] and in test [6] was “inactive” each time.

With `CC(N)[C@H](O)c1ccc(O)c(O)c1` (some centres not stated), the Potency result in test [9], in [10], in [11], in test [12], in test [13] and in test [14] was “inactive” throughout.

With `O=C(N[C@H]1CN2CCC1CC2)c1ccc(Cl)cc1`, the Potency result in [9], in test [10], in test [11], in test [12], in test [13] and in test [14] was “inactive” each time.

Turning to `ClC1=C(Cl)C(Cl)(Cl)C(Cl)=C1Cl`, the Potency entry in test [2], in [3], in test [4], in test [5] and in [6] was “inactive” in each case.

For the compound `Brc1ccc(-c2ccccc2)cc1`, the Potency entry in [7], in [3], in test [4], in [5] and in test [6] was “inactive” in each case.

With `C[C@H](N)Cc1cccc(C(F)(F)F)c1`, the Potency result in test [9], in [10], in test [11], in test [12], in test [13] and in test [14] was “inactive” in each case.
